# Experimental data reported in PubChem BioAssay AID588795 (National Center for Advancing Translational Sciences (NCATS), 2011).
# Hit rate of the full screen: of about 390,000 compounds, about 1,400 (0.36%) were called active. Inconclusive results (about 2%) are left out. Calls come from the whole dose curve; as a rule, active = well fitted inhibition curve with a large enough effect; inconclusive = small, poorly fitted or top-dose-only effect; inactive = no such curve, though single readings can be large or run the other way. The list comes from a sample in which actives are over-represented; it also holds similar structures and randomly drawn compounds. A call without a number means that no potency is given here.
# Target: Flap endonuclease 1 (Homo sapiens) (UniProt P39748)
# Test: qHTS Assay for the Inhibitors of Human Flap endonuclease 1 (FEN1). Note: nearly all actives have a fitted effect of over 65% in size.
# Details: Recombinant FEN1 flap cleavage, fluorescence, 15 min; series mostly up to 114 µM
# In short: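 Compounds are tested as a concentration series against 10 nM FEN1; after a 15 min room-temperature preincubation, 50 nM substrate starts cleavage, with plate reads at 0 and 15 min. Normalized responses are fitted by a Hill equation.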
# Potency is the fitted concentration of half-maximal effect.
# Flap endonuclease 1 (Homo sapiens), sequence (P39748 whole entry, looked up): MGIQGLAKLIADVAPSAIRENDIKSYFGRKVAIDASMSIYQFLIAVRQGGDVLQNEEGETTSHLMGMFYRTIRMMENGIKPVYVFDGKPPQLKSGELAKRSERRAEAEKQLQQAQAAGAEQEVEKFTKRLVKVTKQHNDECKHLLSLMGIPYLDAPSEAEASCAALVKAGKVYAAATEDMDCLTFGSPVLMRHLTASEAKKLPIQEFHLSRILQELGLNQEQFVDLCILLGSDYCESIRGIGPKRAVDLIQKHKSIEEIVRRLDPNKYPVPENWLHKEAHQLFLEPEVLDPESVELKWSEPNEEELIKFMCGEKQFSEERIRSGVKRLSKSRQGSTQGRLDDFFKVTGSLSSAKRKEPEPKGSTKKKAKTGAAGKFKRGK
row,Structure (SMILES),Potency
1,O=C(CN1C(=O)c2cccc3cccc(c23)C1=O)N1CCCCC1,inactive
2,Cc1cc(C)cc(NC(=O)CSc2nc(=O)n(CCN3CCOCC3)c3c2CCC3)c1,inactive
3,Cc1ccc(NC2=C(c3ccc(C(F)(F)F)cc3)C(=O)c3ccccc32)cc1F,inactive
4,CCc1ccc(OCCCn2c(CCCNC(=O)C3CCCCC3)nc3ccccc32)cc1,inactive
5,Oc1ccc(Cl)cc1C1C=C(c2ccc3c(c2)OCO3)NC(c2ccc(F)c(Br)c2)N1 (configuration not stated),inactive
6,O=C(NNc1c2ccccc2nc2ccccc12)c1cc2ccccc2cc1O,50.1 µM (active)
7,CN1CCN(c2oc(-c3ccc(COc4ccc(Cl)cc4)o3)nc2C#N)CC1,inactive
8,Cc1cccc(OP(=O)(Nc2c(C)n(C)n(-c3ccccc3)c2=O)Oc2cccc(C)c2)c1,inactive
9,O=C1CC(c2ccccc2)CC2=C1C(c1ccco1)n1nc(C(F)(F)F)nc1N2 (configuration not stated),inactive
10,CN(C)CCNC(=O)c1ccc(Cl)c2cc3ccccc3nc12,11.2 µM (active)
11,COc1ccc2c(c1)c(=Cc1ccc(N(C)C)cc1)c1cc(-c3ccccc3)[n+](C)n12,4.47 µM (active)
12,COc1cc2nc(Cl)nc(NC3CC3)c2cc1OC,inactive
13,O=C1/C(=C\c2ccccc2Cl)SC(=S)N1CCC(=O)N1CCCc2ccccc21,inactive
14,O=C(O)C1=C/C(=C/C=[N+]2c3cc(O)c(O[C@H]4OC(CO)[C@@H](O)[C@@H](O)[C@@H]4O)cc3C[C@@H]2C(=O)[O-])C[C@H](C(=O)O)N1 (some centres not stated),inactive
15,COc1cc(OC)c2c(C)cc(=O)oc2c1C(CCN1CCCCC1)c1ccc(N(C)C)cc1 (configuration not stated),inactive
16,O=C(O)c1cccc(N=NN2CCCCCC2)c1,inactive
17,OC(Cc1ccc2ccccc2n1)c1ccc(Cl)c(Cl)c1 (configuration not stated),inactive
18,CCOC(=O)c1c(Cc2ccc(Cl)cc2)c[nH]c1C,89.1 µM (active)
19,Cc1ccc(-c2nn(-c3ccccc3)cc2/C=C2\SC(=S)N(CCCCCC(=O)O)C2=O)o1,31.6 µM (active)
20,COC(=O)c1ccc2c(c1)N(CC(=O)Nc1ccc(C)c(C)c1)C(=O)c1ccccc1S2,inactive
21,O=C(C1COc2ccccc2O1)N(Cc1cccnc1)c1nc2c(F)cc(F)cc2s1 (configuration not stated),inactive
22,O=C(Nc1ccccc1)c1ccccc1OCc1ccccc1,inactive
23,O=C(O)c1c(Br)c(Br)c(Br)c(Br)c1C1c2ccc(O)cc2Oc2cc(O)ccc21,3.98 µM (active)
24,Cc1ccc(C)c(N2CCN(CCCNC(=O)Nc3ccc(Cl)cc3)CC2)c1,inactive
25,CC(C)(C)c1ccc(C(=O)C[N+]2(C)CCCc3ccccc32)cc1 (configuration not stated),inactive

row,Structure (SMILES),Potency
1,CCOC(=O)C1Nc2ccc(C(F)(F)F)cc2C2C=CCC12 (configuration not stated),inactive
2,COc1ccc(Cc2nnc(NC(=O)Cc3cccs3)s2)cc1,56.2 µM (active)
3,Cc1ccc(C)c(Nc2nnc(-c3ccc(C)c(S(=O)(=O)N4CCCCC4)c3)c3ccccc23)c1,89.1 µM (active)
4,COc1cccc2c1C(=O)c1c(O)c3c(c(O)c1C2=O)CC(O)(C(C)=NNC(=O)c1ccc(Cl)c(Cl)c1)CC3OC1CC(N)C(O)C(C)O1 (configuration not stated),44.7 µM (active)
5,Cc1ccc(S(=O)(=O)c2c(Nc3cccc(Cl)c3)sc(C(=O)c3ccc4c(c3)OCO4)c2N)cc1,inactive
6,COc1ccc(CCn2c3c(c(=O)[nH]c2=S)CN(C(C)C)CN3)cc1OC,inactive
7,COc1ccc(/C=C/c2ccnc3ccccc23)cc1OC,inactive
8,Cc1ccc(-c2cc(N)n(Cc3cccc(Cl)c3)n2)cc1,inactive
9,Cc1ccc(-n2ncc3c(NCCCn4ccnc4)ncnc32)cc1Cl,inactive
10,Cn1nnc2c(N3CCN(c4ccccc4)CC3)ncnc21,inactive
11,COc1cccc(OC)c1C(=O)Nc1ccc2c(c1)n(C)c(=O)n2C,inactive
12,CS(=O)c1ccc(/C=C2\C=Cc3ccccc32)cc1 (configuration not stated),inactive
13,CN(C(=O)CCN1C(=O)/C(=C/c2ccccc2F)SC1=S)C1CCS(=O)(=O)C1 (configuration not stated),inactive
14,COc1ccc(NC(=O)CN2C(=O)C(c3ccccc3)=NC23CCCCCC3)cc1OC,inactive
15,O=C(Nc1ccccc1C(F)(F)F)c1nc(S(=O)(=O)Cc2ccccc2F)ncc1Cl,inactive
16,O=C1C[C@H]2C=CCc3cccc(c32)CN1Cc1ccccc1,inactive
17,Cc1cccc(NC(=O)COC(=O)c2ccccc2OCc2cccc(Br)c2)c1,inactive
18,CCCCOc1ccc(C(=O)NO)cc1,inactive
19,c1ccc(Cn2nnc3c(N4CCCCC4)ncnc32)cc1,inactive
20,CN(C)C1=C2C=CC=CC2/C(=C2/C=Cc3ccccc32)C=C1 (configuration not stated),inactive
21,CCN1/C(=C/c2ccc3ccc(C)cc3[n+]2CC)Sc2ccccc21,50.1 µM (active)
22,CCOc1ncccc1C(=O)NNC(=O)c1cccc(S(=O)(=O)Nc2ccccc2OC)c1,inactive
23,CCOc1ccccc1N(CC)C(=O)Nc1cn(C)c(=O)c2ccccc12,inactive
24,CCc1ccc(NC(=O)CN2C(=O)C(c3ccccc3)=NC23CCCCCC3)cc1,inactive
25,C[N+](C)(CCCCCC[N+](C)(C)CCCN1C(=O)c2cccc3cccc(c23)C1=O)CCCN1C(=O)c2cccc3cccc(c23)C1=O,2.51 µM (active)

row,Structure (SMILES),Potency
1,CCOc1cccc(/C=N/N2C(=O)CSC2=S)c1O,inactive
2,CCN(CC)c1nc(C#N)nc(OC)n1,inactive
3,COc1ccc(CCNc2ncnc3c2cnn3-c2ccc(C)cc2)cc1,inactive
4,CCOc1cccc2c1N[C@@H](c1ccc(C(=O)O)cc1)[C@H]1CC=C[C@@H]21,14.1 µM (active)
5,Cc1ccc(-c2nnc3ccc(SCC(N)=O)nn23)cc1,inactive
6,SCc1nc2ccc(Cl)cc2[nH]1,inactive
7,CN(Cc1ccccc1)c1ccc(/C=C/c2ccnc3ccccc23)cc1,inactive
8,OC(CBr)C[n+]1cccc2cc(Br)ccc21 (configuration not stated),inactive
9,CN(C)c1ccc(/C=C2\C=Cc3ccccc32)cc1Br,inactive
10,C=CCn1c(=S)[nH]c2scc(-c3ccco3)c2c1=O,39.8 µM (active)
11,Cc1ccc(C(=O)O)cc1-c1ccc(/C=C2\SC(=O)N(CC(=O)Nc3ccc4c(c3)OCO4)C2=O)o1,39.8 µM (active)
12,O=C1O/C(=C\c2ccc(O)cc2)C(O)=C1c1ccc(O)cc1,inactive
13,CN(C)c1ccc(/C=C/c2sc3ccccc3[n+]2CCCCBr)cc1,50.1 µM (active)
14,COc1ccc(OC)c(NC(=O)Cc2cccs2)c1,inactive
15,CCN(CC)C(=O)CSC(Nc1cccc(F)c1)=C(C#N)C#N,inactive
16,CN(C)Cc1cn(-c2ccccc2)nc1-c1ccccc1,inactive
17,N#Cc1ccc[n+](CC(=O)c2ccc(O)c(O)c2)c1,2 µM (active)
18,Nc1ccccc1SC(C[N+](=O)[O-])c1ccccc1 (configuration not stated),15.8 µM (active)
19,O=C(COc1ccccc1C(=O)Nc1ccccc1)Nc1cccc(F)c1,inactive
20,CN1CCN(/[N+]([O-])=N/Oc2ccc([N+](=O)[O-])cc2[N+](=O)[O-])CC1,inactive
21,CCN(CC)N=Nc1cccc(NC(C)=O)c1,89.1 µM (active)
22,CCOC(=O)C1CCN(C(c2ccc(F)cc2)c2sc3nc(-c4ccco4)nn3c2O)CC1 (configuration not stated),inactive
23,CCOC(=O)N1CCN(C(=O)CNC(=O)Cc2ccc(Cl)cc2)CC1,inactive
24,Cc1c(CCO)sc[n+]1CC(=O)c1ccc2ccccc2c1,inactive
25,NC(=O)Nc1ccc(/C=C/c2ccnc3ccccc23)cc1,inactive

row,Structure (SMILES),Potency
1,O=S(=O)(c1cccc(C(F)(F)F)c1)N1CCN(c2nc(-c3cccs3)nc3ccccc23)CC1,inactive
2,O=C1CCC[C@@H]2C[C@@]3(C[C@@H]4CCN1[C@H]24)Nc1ccccc1NC3=NCc1ccccc1,inactive
3,CCOC(=O)c1sc2nc(CSCC(=O)OCc3ccc(C(=O)OC)o3)[nH]c(=O)c2c1C,inactive
4,Cc1csc(NCC(=O)c2c[nH]c3ccccc23)n1,inactive
5,CC(C)(C(=O)NO)c1ccccc1,inactive
6,O=C(NCc1ccccc1)c1cc(-c2cccc(Cl)c2)on1,inactive
7,COc1cccc2sc3cc(NCC[C@@H]4CCCN4C)ccc3c(=O)c12,50.1 µM (active)
8,CCOC(=O)c1ccc(CS(=O)c2ccc(Cl)cc2)o1 (configuration not stated),inactive
9,C#CCOCCOCCOCCNc1nc(N2CCN(C(=O)Cn3cc(CCO)nn3)CC2)nc(N2CCN(C(=O)[C@H](CCCCN)n3cc(CCCC)nn3)CC2)n1,inactive
10,COc1cc(C(=O)Nc2ccc(-n3c(C)nc4ccccc4c3=O)cc2)cc(OC)c1OC,inactive
11,CCOc1nc(NCCN2CCOCC2)nc(Nc2ccc(C)cc2)n1,inactive
12,CCN(CC)c1ccc(/C=C/c2c(C)cnc3ccc(C)cc23)cc1,inactive
13,CN(N=O)c1ccc(C=C2c3ccccc3-c3ccccc32)cc1,inactive
14,CN(C)c1ccc(/C=N\Nc2ccc([N+](=O)[O-])cc2[N+](=O)[O-])cc1Cl,inactive
15,CN(C(=O)CSc1nc2ccc(NC(=O)COc3ccccc3)cc2s1)c1ccccc1,inactive
16,CCOC(=O)c1c(C)[nH]c(CCC(=O)NCCCN2CCN(c3cccc(Cl)c3)CC2)c1C,inactive
17,OCC(O)C(O)C(O)C(O)C=Nc1ccc(/C=C/c2ccnc3ccccc23)cc1 (configuration not stated),inactive
18,CSc1n[nH]c(-c2ccco2)n1,inactive
19,CN(C)c1ccc(/C=C/c2c3ccccc3nc3ccccc23)cc1,inactive
20,O=C1COc2ccc(-c3csc(-c4ccc(Cl)cc4)n3)cc2N1,inactive
21,ClC/C=C/C[n+]1ccccc1Cl,inactive
22,COc1ccccc1NC(=O)Nc1nnc(Cc2ccc(F)cc2)s1,inactive
